Rows were chosen to be rich in hits. Some 1.3% of all compounds tested hit in one or more screens of this group.
SRC1 inh: inhibits human SRC1 coactivator | Q15788 | HEK293 GAL4-SRC1 luciferase reporter, luminescence | inhibition, % at 3.6 µM | hit rate 0.12% among 360,000 | AID 588354;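 active = inhibition above the campaign mean plus 3 SD, with each screening campaign given its own cutoff, cut at about 60% in these data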;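 also: 0% = DMSO treated cells and 100% = gossypol at 36 µM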
SRC2 inh: human SRC2 (NCOA2) inhibition; Q15596; HEK293 GAL4-SRC2 luciferase reporter, luminescence; inhibition, % at 9 µM; hit rate 0.17% among 370,000;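 active = inhibition above the mean inhibition of all tested compounds plus 3 SD, set per campaign, cut at about 52% in these data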;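 also: 0% = DMSO treated cells and 100% = cells given Gossypol at 36 µM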
LRH-1 inv ag: suppresses constitutive activity of human LRH-1; O00482; HEK293T StAR-luciferase reporter, LRH-1 transfected, 24 h; inhibition, % at 3.6 µM; hit rate 0.13% among 360,000; AID 602396;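 active = inhibition above the mean inhibition of all tested compounds plus 3 SD, cut at about 73% in these data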;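 also: 0% = DMSO wells and 100% = reporter-only cells lacking LRH-1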
NR2F2 inh: blocks human COUP-TFII nuclear receptor | inhibition, % at 8.6 µM | HEK293T NGFI-A luciferase reporter, luminescence | hit rate 0.7% among 370,000;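 active = inhibition above a per-plate cutoff, mean inhibition of test wells between control levels plus 3 SD, cut at about 38% in these data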;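 also: cells cotransfected with COUP-TFII expression vector driving the NGFI-A reporter; 0% = median of COUP-TF2 test wells and 100% = reporter-only cells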
NCOA3 inh: inhibits human SRC3 coactivator; inhibition, % at 3.6 µM; hit rate 0.17% among 360,000; HEK293 GAL4-SRC3 luciferase reporter, luminescence; Q9Y6Q9;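 active = inhibition above a per-campaign cutoff, the mean of all compounds plus 3 SD, cut at about 60% in these data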;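 also: 0% = DMSO-treated cells and 100% = gossypol-treated cells at 36 µM; higher means less SRC3-driven luciferase light from the GAL4 reporter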
Gli-Sufu block: Gli-Sufu pathway antagonism; Sufu-KO-LIGHT fibroblasts, Gli luciferase reporter luminescence; inhibition, % at 5 µM; hit rate 0.74% among 340,000; AID 588413;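 active = inhibition above about 55%, limit read from the data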;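 also: 0% = DMSO-treated cells and 100% = wells with medium but no cells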
Gli-Sufu confirm: confirmation of Gli-SUFU pathway antagonists. shares compounds with Gli-Sufu block. Sufu-KO-LIGHT cells, Gli luciferase reporter, luminescence. inhibition, % at 5 µM. hit rate 40% among 2,500;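 active = mean inhibition at 5 µM reaching about 45%, limit read from the data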;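 also: plate controls were DMSO-treated cells for no effect and wells lacking cells for full effect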
SufuKO cytotox: counter-screen for Gli-SUFU antagonists: cytotoxicity; shares compounds with Gli-Sufu block; hit rate 32% among 2,500; cytotoxicity, % at 5 µM; AID 651994; Sufu-KO-LIGHT cells cytotoxicity, ATP luminescence;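 active = mean cytotoxicity at 5 µM above about 25%, limit read from the data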;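 also: cells exposed to compound overnight for roughly 16 to 18 hours; plate controls were DMSO wells with cells for no effect and medium without cells for full effect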
Wnt3a cs: inhibits Wnt3a reporter, counter-screen for Gli-SUFU antagonists; shares compounds with Gli-Sufu block; Wnt-LIGHT cells, Wnt3a-driven luciferase reporter, luminescence; inhibition, % at 6.25 µM; hit rate 20% among 2,500;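 active = mean inhibition above about 25%, limit read from the data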
VP16 Luc counter: inhibits VP16 reporter, flagging COUP-TFII antagonist hits. hit rate 25% among 2,500. HEK293 Gal4-VP16 luciferase reporter, luminescence. shares compounds with NR2F2 inh. inhibition, % at 8.5 µM; in the data active = inhibition above about 13%
NR2F2 inh conf: confirmation of human COUP-TFII (NR2F2) inhibitors. shares compounds with NR2F2 inh. HEK293 NGFI-A luciferase reporter, luminescence. inhibition, % at 8.5 µM. hit rate 45% among 2,500. AID 687008;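 active = mean inhibition over three repeats above a set limit taken from the earlier primary screen, cut at about 38% in these data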;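 also: 100% = cells given the luciferase reporter alone without the COUP-TF2 vector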
Starred values were filed as active, the others as inactive; x = not tested or not shown.

SMILES	SRC1 inh	SRC2 inh	LRH-1 inv ag	NR2F2 inh	NCOA3 inh	Gli-Sufu block	Gli-Sufu confirm	SufuKO cytotox	Wnt3a cs	VP16 Luc counter	NR2F2 inh conf
COc1ccc(C(=O)CN2C(=O)c3ccccc3S2(=O)=O)cc1	58	81*	35	91*	61	88*	93*	38*	102*	52*	77*
CCOC(=O)[C@@]12CCC3=C1N(CCC3)C(=O)[C@H](CC(=O)NCCCCc1ccccc1)C2	x	14	x	14	x	x	x	x	x	x	x
CCCCC[n+]1cccc2c3ccccc3ccc21	51	-29	78*	64*	57	74*	85*	27*	33*	16*	60*
CC(=O)c1cn(CCOc2cc(C)ccc2C)c2ccccc12	43	23	38	55*	17	68*	64*	21	46*	18*	63*
Cc1nnsc1C(=O)NC1CCCc2c1cnn2-c1ccc(F)cc1F (centres undefined)	14	4	49	64*	12	65*	56*	13	-4	2	66*
c1ccc(-c2csc3nnc(SCc4ccc5c(c4)OCO5)n23)cc1	13	2	20	26	11	52	10	6	5	x	x
COc1ccc(CC(=O)Nc2ccncc2Cl)cc1	-3	24	44	51*	21	66*	54*	26*	31*	-4	32
Cc1nn(-c2ccccc2)c2sc(C(=O)NCc3ccc4c(c3)OCO4)cc12	x	0	x	-5	x	x	x	x	x	x	x
O=C(O)c1ccc(NC2=C/C(=N/S(=O)(=O)c3cccs3)c3ccccc3C2=O)cc1	4	-9	22	0	7	x	x	x	x	x	x
O=C(Nc1ccncc1)c1cccc(S(=O)(=O)N2CCN(c3ccc(F)cc3)CC2)c1	22	23	25	47*	17	32	x	x	x	7	31
Cc1cccc(NC(=O)Nc2c(-c3ccc(C(F)(F)F)cc3)nc3ncccn23)c1	x	6	x	-29	x	x	x	x	x	x	x
COc1cc(C(=O)NC2CCCc3c2cnn3-c2ccccc2F)cc(OC)c1OC (centres undefined)	16	10	33	46*	37	61*	48*	34*	13	-9	19
COc1cccc(S(=O)(=O)NCc2ccc(C(=O)Nc3ccc(Cl)c(Cl)c3)cc2)c1	9	-7	13	64*	-11	2	x	x	x	-9	23
CC(=O)c1c(C)[nH]c(C(=O)OCC(=O)Nc2cccc(S(=O)(=O)N3CCCC3)c2)c1C	36	19	46	66*	41	58*	53*	14	-20	-15	36
COc1ccc(-c2nnc(SCC(=O)Nc3ccc(S(=O)(=O)Nc4cc(C)nc(C)n4)cc3)n2-c2ccc(OC)cc2)cc1	x	-9	x	-14	x	x	x	x	x	x	x
COc1ccc(CNc2ncnc3sccc23)cc1	8	32	34	49*	28	61*	48*	37*	24	1	39*
Cc1cc(=O)[nH]c(SCC(=O)/C=C2\N(C)c3ccccc3C2(C)C)n1	1	27	3	42*	17	68*	61*	25	27*	6	9
Nc1nc(NCc2ccco2)nc(N2CCCC2)c1[N+](=O)[O-]	8	-2	-14	4	12	10	x	x	x	x	x
COCCCN1C(=O)[C@H](CC(=O)NCCc2ccccc2OC)[C@]2(C(=O)OC)CCCCC=C12	x	6	x	-1	x	x	x	x	x	x	x

Screening results deposited in PubChem by several laboratories.
